The text below walks through data of PubChem BioAssay (NCATS).

Results filed as inconclusive are left out. Values without a mark were called inactive. The source made the active and inactive calls. Unless noted, the call rests on the fitted dose curve.

A short description of experiment [1]: qHTS for Inhibitors of the Functional Ribonucleoprotein Complex (vRNP) of Lassa (LASV) Arenavirus: LASV Primary Screen - GLuc reporter signal (AID 1347082; calls by dose curve; tested in HEK293 reporter line; further: nearly all actives have a fitted effect of over 60% in size; on activity change, negative = inhibition: series mostly up to about 57 µM). For orientation: In qHTS, concentration-response curves come from the screen itself.
The nature of experiment [2]: qHTS for Inhibitors of the Functional Ribonucleoprotein Complex (vRNP) of Lassa (LASV) Arenavirus: Viability assay - alamar blue signal for LASV Primary Screen (AID 1347083; calls by dose curve; tested in HEK293 reporter line; further: nearly all actives have a fitted effect of over 80% in size; on activity change, negative = reduced viability: series mostly up to about 57 µM).
Experiment [3] in a line: qHTS for Inhibitors of the Functional Ribonucleoprotein Complex (vRNP) of Lymphocytic Choriomeningitis Arenaviruses (LCMV): Viability assay - alamar blue signal for LCMV Primary Screen (AID 1347085; calls by dose curve; tested in HEK293 reporter line; further: nearly all actives have a fitted effect of over 80% in size; on activity change, negative = lower viability: series mostly up to about 57 µM).
The target in experiment [4] is Nucleoprotein (Lymphocytic choriomeningitis virus (strain Armstrong)) (UniProt P09992). Kind of experiment: qHTS for Inhibitors of the Functional Ribonucleoprotein Complex (vRNP) of Lymphocytic Choriomeningitis Arenaviruses (LCMV): LCMV Primary Screen - GLuc reporter signal (AID 1347086). Further: nearly all actives have a fitted effect of over 70% in size. On activity change, negative = inhibition: series mostly up to about 57 µM.
On the % scale 0 is the no-effect control and ±100 the full control effect; potency means the concentration at half of the fitted maximal effect.

Nucleoprotein (Lymphocytic choriomeningitis virus (strain Armstrong)), sequence (P09992 whole entry, looked up): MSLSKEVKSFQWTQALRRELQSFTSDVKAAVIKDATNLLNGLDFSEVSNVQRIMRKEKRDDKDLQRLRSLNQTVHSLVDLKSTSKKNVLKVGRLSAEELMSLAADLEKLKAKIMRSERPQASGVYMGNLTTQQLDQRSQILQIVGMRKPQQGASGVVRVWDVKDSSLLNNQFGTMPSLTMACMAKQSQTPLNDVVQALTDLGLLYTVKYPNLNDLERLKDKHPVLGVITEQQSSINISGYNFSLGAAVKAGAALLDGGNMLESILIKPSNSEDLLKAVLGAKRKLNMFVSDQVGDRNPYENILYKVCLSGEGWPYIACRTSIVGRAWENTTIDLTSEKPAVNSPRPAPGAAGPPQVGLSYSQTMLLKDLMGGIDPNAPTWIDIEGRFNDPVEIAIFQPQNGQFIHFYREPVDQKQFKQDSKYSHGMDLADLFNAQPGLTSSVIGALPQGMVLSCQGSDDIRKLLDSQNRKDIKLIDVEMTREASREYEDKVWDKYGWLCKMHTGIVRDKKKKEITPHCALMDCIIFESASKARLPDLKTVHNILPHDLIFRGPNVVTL

For `O=c1c(-c2ccc(O)cc2)coc2cc(OC3O[C@H](CO)[C@H](O)[C@H](O)[C@H]3O)cc(O)c12` (stereo not given in full), the Potency is 19.3 µM (active) in experiment [1], 17.2 µM (active) in experiment [2], 21.7 µM (active) in experiment [3] and 19.3 µM (active) in experiment [4].

Turning to `C[C@H]1[C@H](C)CC[C@]2(C)CC[C@]3(C)C(=CC(=O)C4[C@@]5(C)CC[C@H](O)C(C)(C)C5CC[C@]43C)[C@H]12` (stereo not given in full), the Potency entry in experiment [1], in experiment [2], in experiment [3] and in experiment [4] was “inactive” each time.

Regarding `O=C(O)[C@@H]1Cc2c([nH]c3ccccc23)C2CCC(=O)N21` (stereo not given in full), the Potency entry in experiment [1], in experiment [2], in experiment [3] and in experiment [4] was “inactive” each time.

As for `O=C(O)C=Cc1ccc(Cn2ccnc2)cc1`, the Potency result in experiment [1], in experiment [2], in experiment [3] and in experiment [4] was “inactive” throughout.

For `CC(=O)CCC1=C(C)CCCC1(C)C`, the Potency result in experiment [1], in experiment [2], in experiment [3] and in experiment [4] was “inactive” throughout.

For `O=Cc1ccc(O)cc1O`, the Potency result in experiment [1], in experiment [2], in experiment [3] and in experiment [4] was “inactive” in each case.

In the case of `CC1(C)C[C@@H](O)[C@]2(C)CC[C@]3(C)C(=CCC4[C@@]5(C)CC[C@H](O)[C@](C)(CO)C5CC[C@]43C)[C@@H]2C1` (stereo not given in full), the Potency entry in experiment [1], in experiment [2], in experiment [3] and in experiment [4] was “inactive” each time.

In the case of `COc1cc(C)c(C(=O)Oc2cc(C)c(C(=O)O)c(O)c2C)c(OC)c1C`, the Potency entry in experiment [1], in experiment [2], in experiment [3] and in experiment [4] was “inactive” each time.

Turning to `O=C(Oc1ccccc1)c1ccccc1C(=O)Oc1ccccc1`, the Potency result in experiment [1], in experiment [2], in experiment [3] and in experiment [4] was “inactive” in each case.

For `CC12CCC(=O)C=C1C(O)CC1C2CCC2(C)C1CCC2(O)C(=O)CO` (stereo not given), the Potency entry in experiment [1], in experiment [2], in experiment [3] and in experiment [4] was “inactive” throughout.

On to `CC/C=C\CC1=C(C)CCC1=O`, for which the Potency result in experiment [1], in experiment [2], in experiment [3] and in experiment [4] was “inactive” throughout.

With `CCCCCCCCCCCCCCCC(=O)OC(CO)CO`, the Potency result in experiment [1], in experiment [2], in experiment [3] and in experiment [4] was “inactive” each time.

Turning to `COc1c2c(nc3occc13)C(CCC(C)(C)O)(OC)C(O)CC2` (stereo not given), the Potency result in experiment [1], in experiment [2], in experiment [3] and in experiment [4] was “inactive” each time.

For `C[C@H](CCC(=O)NCC(=O)O)[C@H]1CC[C@H]2[C@@H]3[C@H](O)C[C@@H]4C[C@H](O)CC[C@]4(C)[C@H]3C[C@H](O)[C@]12C`, the Potency result in experiment [1], in experiment [2], in experiment [3] and in experiment [4] was “inactive” each time.

As to `CC(C)(C)c1ccccc1`, the Potency result in experiment [1], in experiment [2], in experiment [3] and in experiment [4] was “inactive” throughout.

For the compound `C#C[C@]1(O)CC[C@H]2[C@@H]3CCC4=Cc5oncc5CC4(C)[C@H]3CCC21C` (stereo not given in full), the Potency result in experiment [1], in experiment [2], in experiment [3] and in experiment [4] was “inactive” throughout.

For `COc1ccc2c(c1)c(=O)cc(-c1ccccc1)n2C`, the Potency result in experiment [1], in experiment [2], in experiment [3] and in experiment [4] was “inactive” throughout.

With `C[C@]12CCC(=O)C=C1CC[C@@H]1[C@H]2[C@@H](O)C[C@@]2(C)[C@H]1CC[C@]2(O)C(=O)CO`, the Potency result in experiment [1], in experiment [2], in experiment [3] and in experiment [4] was “inactive” each time.

Take `C=C1[C@H]2C[C@H]3[C@H]4N5C[C@]6(C)CCC[C@]47[C@H]([C@H]2O)[C@]3(C[C@]5(O)[C@H]67)[C@@H]1O`: the Potency entry in experiment [1], in experiment [2], in experiment [3] and in experiment [4] was “inactive” each time.

For the compound `C=C(C)[C@@H]1CCC2(C(=O)O)CC[C@]3(C)[C@H](CC[C@@H]4[C@@]5(C)CCC(=O)C(C)(C)[C@@H]5CC[C@]43C)[C@@H]12` (stereo not given in full), the Potency result in experiment [1], in experiment [2], in experiment [3] and in experiment [4] was “inactive” each time.

`CC/C=C\C/C=C\C/C=C\C/C=C\C=C\C(O)CCCC(=O)O` (stereo not given): the results for the activity change, negative = inhibition in experiment [1] and in experiment [4] were 1.12% [at 0.757 µM] and 1.64% [at 0.757 µM], respectively. Moreover, in experiment [2], the activity change, negative = reduced viability was 9.64% [at 0.757 µM]. In experiment [3], the activity change, negative = lower viability is 6.07% [at 0.757 µM].

On to `CC(=Cc1ccccc1)C=C1SC(=S)N(CC(=O)O)C1=O`, for which the Potency result in experiment [1], in experiment [2], in experiment [3] and in experiment [4] was “inactive” in each case.

For the compound `CC(=O)N1CCN(c2ccc(OCc3nn(C)c(C)c3-c3cccc4c(CCCOc5cc(C)c(Cl)c(C)c5)c(C(=O)O)n(Cc5cccnc5)c34)cc2)CC1`, the Potency result in experiment [1], in experiment [2], in experiment [3] and in experiment [4] was “inactive” each time.

With `CCOC(=O)CC(C)C`, the Potency result in experiment [1], in experiment [2], in experiment [3] and in experiment [4] was “inactive” each time.

`CC(C)=CCC1=C(O)[C@](O)(CC=C(C)C)C(=O)C(C(=O)CC(C)C)=C1O`: the Potency result in experiment [1], in experiment [2], in experiment [3] and in experiment [4] was “inactive” in each case.

Consider `COc1ccc(-c2coc3cc(OC(C)=O)c(OC)cc3c2=O)cc1`, for which the Potency result in experiment [1], in experiment [2], in experiment [3] and in experiment [4] was “inactive” in each case.

`COC(=O)c1ccc(N2CC3CNC(=O)C2(C(=O)OC)N3C)cc1` (stereo not given): the Potency result in experiment [1], in experiment [2], in experiment [3] and in experiment [4] was “inactive” each time.

Turning to `O=C(/C=C/c1ccc(O)cc1)OC[C@H]1O[C@@H](Oc2c(-c3ccc(O)cc3)oc3cc(O)cc(O)c3c2=O)[C@H](O)[C@@H](O)[C@@H]1O`, the Potency result in experiment [1], in experiment [2], in experiment [3] and in experiment [4] was “inactive” each time.

On to `Cn1c(-c2ccccc2)cc(=O)c2ccccc21`, for which the Potency result in experiment [1], in experiment [2], in experiment [3] and in experiment [4] was “inactive” in each case.

Consider `CC(C)CNC(=O)/C=C/C=C/c1ccc2c(c1)OCO2`, for which the Potency result in experiment [1], in experiment [2], in experiment [3] and in experiment [4] was “inactive” in each case.
